About 2,100 (0.62%) of roughly 340,000 compounds were called active. A selection follows. Measured potencies and affinities stand elsewhere. Unmarked numbers belong to inactive results.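 How the source made its calls: active means first-screen hits whose inhibition reached a set limit at any dose in the follow-up dose series; inconclusive means inhibition above the set first-screen limit but never retested; inactive means the rest.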

This assay deals with Rac GTPase-activating protein 1 (Homo sapiens) (UniProt Q9H0H5). Description: MgcRacGAP GTPase-activating activity inhibitors, confirmation, biochemical, ADP Hunter fluorescence, primary and confirmatory (AID 624330).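 Further: fluorescence reports GDP produced by GAP-driven GTP hydrolysis.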 The settings on record: MgcRacGAP-stimulated Rac1 GTP hydrolysis, at 30 µM, hits give high values, GST-tagged Rac1 F28L mutant substrate.
Chain of Rac GTPase-activating protein 1 (Homo sapiens) (Q9H0H5 whole entry, looked up): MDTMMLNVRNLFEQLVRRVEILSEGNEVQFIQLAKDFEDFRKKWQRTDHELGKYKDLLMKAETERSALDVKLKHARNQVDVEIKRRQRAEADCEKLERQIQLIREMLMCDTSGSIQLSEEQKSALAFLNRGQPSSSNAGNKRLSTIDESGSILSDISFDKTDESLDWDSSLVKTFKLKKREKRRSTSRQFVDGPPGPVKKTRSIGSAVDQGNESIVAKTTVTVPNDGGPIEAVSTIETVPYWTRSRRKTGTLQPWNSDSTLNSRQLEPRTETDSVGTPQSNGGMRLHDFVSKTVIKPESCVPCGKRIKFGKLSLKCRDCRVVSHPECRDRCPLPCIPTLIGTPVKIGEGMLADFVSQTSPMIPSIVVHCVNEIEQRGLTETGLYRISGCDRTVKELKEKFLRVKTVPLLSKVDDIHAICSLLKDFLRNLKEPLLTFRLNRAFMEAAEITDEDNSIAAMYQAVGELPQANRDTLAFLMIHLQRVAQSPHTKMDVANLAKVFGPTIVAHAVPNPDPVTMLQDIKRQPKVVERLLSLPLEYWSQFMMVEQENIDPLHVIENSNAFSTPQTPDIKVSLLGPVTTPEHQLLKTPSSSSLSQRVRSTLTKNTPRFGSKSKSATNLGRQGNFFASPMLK
Turning to `O=C(O)CC1(CC(=O)NCc2cc(F)cc3c2OCOC3)CCCCC1`, the inhibition (commonly the drop in the measured response relative to a control, in per cent) is 5.25%. For `CN(CCc1cn[nH]c1)C(=O)CC1C(=O)NCCN1Cc1ccccc1C(F)(F)F` (centres undefined) the value was -8.64%. The value for `Cc1ccc(C(=O)NC(=O)CSc2ncccc2C(=O)O)cc1` was 1.2%. Turning to `Cc1ccc(S(=O)(=O)NN2C(=O)c3ccccc3NC2(C)C)cc1`, the inhibition is 6.9%. For `CC[C@H](C)[C@H](NC(N)=O)C(=O)Nc1ccc2c(c1)OCO2` the value was 3.75%; for `N#Cc1ccccc1S(=O)(=O)N1CCC(C(=O)Nc2cccc(C(=O)NC3CC3)c2)CC1`, -0.25%.

Take `CCOC(=O)c1c(/N=C/c2ccc(OC)cc2O)sc2c1CCN(C)C2`: the inhibition is 17%.

On to `CCOC(=O)c1c(/N=C/c2ccc(C)cc2O)sc2c1CCC2`, for which the inhibition is 5.81%. For `Cc1cc(C(=O)O)ccc1N=Cc1c(O)ccc2ccccc12` the value was 3.39%; for `CCOC(=O)c1cc(CC)sc1/N=C/c1c(O)ccc2ccccc12`, 8.65%; for `N#Cc1ccc(OCC(=O)N2CCN(C(=O)c3ccco3)CC2)cc1`, 3.79%. Regarding `Cc1cc(COc2ccccc2OCc2cc(C)no2)on1`, the inhibition was 9.58%. The value for `CCOC(=O)c1c(N)sc2c(OCC)c(Br)ccc12` was 5.92%. On to `CCOC(=O)c1c(NC(C)=O)sc2c(O)c(Br)ccc12`, for which the inhibition was 4.12%. On to `CCOC(=O)c1c(N)sc(N)c1C(=O)OCC`, for which the inhibition is 7.17%. The value for `CCOC(=O)c1c(NC(C)=O)sc2c(OC)c(Br)ccc12` was -9.05%; that for `CN(CC(=O)Nc1ccc(F)cc1)C(=O)COC(=O)CCN1C(=O)C2CC=CCC2C1=O` (centres undefined) was 2.06%. The value for `O=C(CSc1nc(=O)n(CCN2CCOCC2)c2c1CCCC2)Nc1ccc([N+](=O)[O-])cc1` was -4.11%. The value for `COc1ccc(NC(=O)NNC(=O)C(C)Oc2ccc3ccccc3c2)cc1OC` (centres undefined) was 12.5%. `CCn1c(=O)c2c3c(sc2n2cnnc12)CCC3`: the inhibition was 4.61%. For `CCn1c(=O)c2c3c(sc2n(C)c1=O)CCC3` the value was 10.3%; for `c1ccc(CN2CCC3CC2c2cc(N4CCOCC4)ccc23)cc1` (centres undefined), 11.4%; for `O=C1OCC2=C1C(c1ccc(F)cc1)Sc1ccccc1N2` (centres undefined), -0.0633%. For `CCOC(=O)c1c(OCC)[nH]c2ccc(O)cc12` the value was 7.01%; for `CCOC(=O)c1c(C)[nH]c2c1cc(O)c1ccccc12`, 13.6%. For `CS(=O)(=O)N1CCN(c2ccc(NC(=O)CSc3ccc(Cl)cc3)cc2)CC1` the value was 3.35%; for `CCN1/C(=C/c2ccc3cc(C)ccc3[n+]2CC)Sc2cc(C)c(C)cc21`, 15.9%. Turning to `CCN1/C(=C\c2ccc3cc(C)ccc3[n+]2CC)Sc2cc(C)c(C)cc21`, the inhibition is 5.51%.

Consider `CCN1/C(=C/c2ccc3ccccc3[n+]2CCCS(=O)(=O)[O-])C=Cc2cc(C)ccc21`, for which the inhibition is 5.54%. In the case of `C=CC[n+]1c(/C=C2\C=Cc3cc(C)ccc3N2CC)ccc2ccccc21`, the inhibition was 17.6%.

`CCN1/C(=C/c2ccc3cccc(C)c3[n+]2CC)Sc2ccccc21`: the inhibition was 17.8%. On to `Cc1ccc2c(c1)S/C(=C\c1cccc[n+]1C)N2CCO`, for which the inhibition is 4.89%. The value for `CCN1/C(=C/c2ccc3cc(C)ccc3[n+]2CC)Sc2ccc3sccc3c21` was 6.5%. The value for `CCN1/C(=C/c2ccc3cc(C)cc(C)c3[n+]2CC)Sc2cc(C)ccc21` was 24.3%; that for `Cc1ccc2nc(SCC(=O)Nc3ccccc3F)nc(=O)n2c1` was 3.36%; that for `Cc1ccc(N(CC(=O)NCc2ccco2)C(=O)CCC(=O)Nc2ccccn2)c(C)c1` was 10.2%.

For the compound `CS(=O)(=O)N(CC(=O)N/N=C/c1cccs1)c1cccc(Cl)c1Cl`, the inhibition is 11.9%. Turning to `NS(=O)(=O)c1ccc(CNC(=O)Cc2ccc(S(=O)(=O)N3CCOCC3)s2)cc1`, the inhibition was 9.4%. On to `C/C(=N\NC(=O)c1c[nH]c2ccccc12)c1ccc2c(c1)OCO2`, for which the inhibition is 12.8%. On to `Fc1ccccc1/C=N/N1CCN(Cc2ccccc2Cl)CC1`, for which the inhibition was -7.94%. For `CCN(CC)S(=O)(=O)c1ccc(NC(=O)c2cccc3c2C(=O)N(CCOC)C3)cc1` the value was 8.69%; for `CN1CCN(C2=C(Cl)C(=O)c3ccccc3C2=O)CC1`, 12.8%. The value for `Cc1ccccc1N1C(=O)C(Cl)=C(N2CCCCCC2)C1=O` was -5.76%; that for `COC(=O)[C@]1(Cc2ccccc2)N[C@H](CN(C)C(=O)c2ccc(F)cc2)[C@@H]2C(=O)N(C)C(=O)[C@@H]21` was 1.31%; that for `Cc1c2ccccc2c(C)c2c1ccc1ccccc12` was 0.81%.

For the compound `CCCCC[n+]1cccc2c3ccccc3ccc21`, the inhibition is 16.4%. For `O=C(Nc1cccc2ccccc12)N1CCOCC1` the value was -1.28%; for `O=C(Cc1cccs1)Nc1nncs1`, 0.97%.

As to `CCOC(=O)N1CCN(C(=O)c2ccc3c(=O)n(CCc4ccccc4)c(=S)[nH]c3c2)CC1`, the inhibition was 5.18%. The value for `Cc1ccc(Cl)cc1N1CCN(C(=O)Cn2ccc3ccccc3c2=O)CC1` was 4.81%; that for `CCOc1ccc(CCNC(=O)C2CCN(c3nnc(-n4cccc4)s3)CC2)cc1` was -0.04%. The value for `CCN1CCN(CCCNC(=O)C2CCN(c3nnc(-n4cccc4)s3)CC2)CC1` was 16.4%. On to `CCOCC(=O)Nc1ccc(-c2cn3cccnc3n2)cc1`, for which the inhibition was 1.23%. Turning to `CCCCn1nc(C(=O)Nc2cc(C(F)(F)F)ccc2N2CCOCC2)ccc1=O`, the inhibition is 4.58%. For `O=C(CSc1nnnn1-c1cccc2ccccc12)Nc1ccc(N2CCOCC2)c(Cl)c1` the value was -5.56%; for `CCOc1ccc(N=Cc2c(O)cc(C)oc2=O)cc1`, 30%. As to `Cc1cccc(N=Cc2c(O)cc(C)oc2=O)c1`, the inhibition is 5.21%. For `CC1Cc2ccccc2N1C(=O)COc1nc2ccccc2nc1N1CCOCC1` (centres undefined) the value was 0.29%; for `CN1/C(=C\C=N\O)C(C)(C)c2ccccc21`, 15.1%; for `CN1/C(=C/C=N/NC(=O)c2ccc([N+](=O)[O-])cc2)C(C)(C)c2ccccc21`, 2.66%. Consider `Cc1ccccc1N=C/C=C1\N(C)c2ccccc2C1(C)C`, for which the inhibition was 4.55%.

As to `CN1/C(=C\C=Nc2ccc3ccccc3c2)C(C)(C)c2ccccc21`, the inhibition is 12.2%.

With `CO/N=C/C=C1/N(C)c2ccccc2C1(C)C`, the inhibition is 6.44%. For `CN1/C(=C\C=N\NC(=O)c2cccnc2)C(C)(C)c2ccccc21` the value was 4.5%.

For the origin of these results see PubChem BioAssay AID624330 (Southern Research Specialized Biocontainment Screening …, 2012).
